High-throughput results (PubChem BioAssay)
G9a inh: inhibitors of human histone lysine methyltransferase G9a. Potency, µM (top dose mostly 102 µM), hits mostly inhibitors. G9a H3K9 monomethylation, AlphaScreen, 2 h. Q96KQ7. 350,000 tested, 8.8% active; also: nearly all actives have a fitted effect of over 75% in size
Target sequence (Q96KQ7 913-1193 limits assumed): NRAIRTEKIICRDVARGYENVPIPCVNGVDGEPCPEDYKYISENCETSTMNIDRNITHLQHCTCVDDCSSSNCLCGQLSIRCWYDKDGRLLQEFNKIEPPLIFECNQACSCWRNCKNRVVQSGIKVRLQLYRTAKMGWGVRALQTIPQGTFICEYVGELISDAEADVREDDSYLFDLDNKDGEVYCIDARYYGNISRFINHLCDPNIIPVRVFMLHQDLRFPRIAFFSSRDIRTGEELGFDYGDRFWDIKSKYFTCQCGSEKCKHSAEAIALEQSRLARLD
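Compounds were preincubated with 20 nM G9a for 15 min, after which biotinylated H3K9 peptide (500 nM) and SAM (20 uM) started a 2 h room-temperature reaction. Monomethylated product was quantified by antibody-based AlphaScreen chemiluminescence.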
BAZ2B block: inhibitors of human BAZ2B bromodomain. Q9UIF8. AlphaScreen BAZ2B-H3K14Ac peptide displacement. Potency, µM (highest dose often 114 µM), actives largely listed as inhibitors. 360,000 tested, 4.4% active; also: nearly all actives have a fitted effect of over 60% in size
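Protein-peptide AlphaScreen: BAZ2B 50 nM, b-H3K14Ac 50 nM, 1x PBS pH 7.4 + 0.01% Tween-20. Preincubation 30 min RT; cpd 30 min RT (top 110 uM); beads 20 min RT, light-protected.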
HP1b binding inh: inhibitors of HP1-beta chromodomain binding to methylated histone tails | P83916 | AlphaScreen HP1-beta / biotin-H3K9me3 peptide binding | Potency, µM (top dose mostly 114 µM), hits mostly inhibitors | 390,000 tested, 0.56% active | AID 540317; also: nearly all actives have a fitted effect of over 70% in size
Target sequence (P83916 whole entry, looked up): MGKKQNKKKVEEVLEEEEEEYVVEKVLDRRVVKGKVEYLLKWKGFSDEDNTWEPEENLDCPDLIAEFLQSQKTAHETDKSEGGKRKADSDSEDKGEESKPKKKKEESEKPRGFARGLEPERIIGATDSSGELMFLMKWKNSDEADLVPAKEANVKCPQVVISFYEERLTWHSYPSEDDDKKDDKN
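Compound inhibition of the preformed complex between 50 nM HP1-beta and 50 nM biotinylated H3K9me3 peptide was read by AlphaScreen. Buffer was PBS pH 7.4 with 0.01% Tween-20. Incubations ran 30 min at room temperature, with 10 ug/mL donor/acceptor beads.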
JMJD2A Tudor inh: inhibitors of human JMJD2A Tudor domain; O75164; AlphaScreen JMJD2A-Tudor / H3K4me3 peptide binding; Potency, µM (doses to about 114 µM), actives largely listed as inhibitors; 390,000 tested, 4.4% active; also: nearly all actives have a fitted effect of over 50% in size
GLS inh: blocks human kidney-isoform glutaminase activity; GLS enzymatic activity, qHTS titration; Potency, µM (highest dose often 45.5 µM), hits mostly inhibitors; 410,000 tested, 0.21% active; O94925; AID 624170
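Read-out is an Amplex red fluorescence increase coupled through glutamate oxidase and HRP, measured before and after 30 min room-temperature incubation. hKGA is in 45 mM KH2PO4 (pH 8.2) with 0.02% Tween-20; glutamine added as 1mM solution.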
Large screens that a line does not name were inactive; ! = not confirmed by another sample. Hits are enriched below; roughly 10% of the tested compounds scored in any of these assays. Calls follow the shape of the dose curve; as a rule, active = well fitted curve in the direction sought with a large enough effect; inconclusive = small, poorly fitted or top-dose-only effect, or another doubt; inactive = no such curve, though single readings can be large; an effect the other way counts as inactive or inconclusive.

COc1ccc(NC(=O)c2cccc(N3CCCS3(=O)=O)c2)c(OC)c1	none
C/C(=N\NC(=O)c1c(C)nc2ccccn12)c1ccc(O)cc1O	BAZ2B block 1.78µM
O=C(CCCCn1c(=S)[nH]c2ccsc2c1=O)NCc1ccco1	G9a inh 22.4µM, JMJD2A Tudor inh 25.1µM
COc1cc(/C=C2\SC(=S)N(CCC(=O)Nc3ccccn3)C2=O)cc(OC)c1OC	G9a inh 7.94µM
Cc1cc(NC(=O)Nc2ccccc2)n(C(C)(C)C)n1	none
O=C(Cc1cccs1)Nc1ccc(S(=O)(=O)N2CCCC2)cc1	G9a inh inconclusive, BAZ2B block 50µM, JMJD2A Tudor inh inconclusive
O=C(NC1CCCCC1)N1CCCCCC1	none
CC(C)C[C@@H](CN(C)N=O)N(C[C@H](Cc1ccccc1)N(CCc1ccccc1)N=O)N=O	none
CN1CCN(c2nnc(-c3ccc(F)cc3)c3ccccc23)CC1	G9a inh 40µM, JMJD2A Tudor inh inconclusive
NC(=O)CC1Nc2cccc3cccc(c23)NC1=O (stereo unspecified)	HP1b binding inh inconclusive
Cc1cccc(C)c1NC(=O)CNC(=O)c1ccccc1OCc1ccccc1	none
CCCCN(C)C(=O)Cn1cnc2sc(C)c(S(=O)(=O)N3CCC(C)CC3)c2c1=O	none
Cc1cc(/C=C2/SC(=S)N(c3ccc([N+](=O)[O-])cc3)C2=O)c(C)n1-c1cccnc1	G9a inh 10µM, BAZ2B block inconclusive, JMJD2A Tudor inh inconclusive
O=C(CSc1nc2ccccc2[nH]1)Nc1nc(-c2cccc(Br)c2)cs1	G9a inh inconclusive
CCN(CC)c1ccc(NC(=O)CN2C(=O)CC(C)(C)S(=O)(=O)c3ccccc32)c(C)c1	G9a inh 8.9µM
COc1ccccc1OCCn1c(CCNC(=O)C2CCCCC2)nc2ccccc21	none (no result: G9a inh, BAZ2B block, GLS inh)
O=c1c2ccccc2nc2ccc(NCc3ccco3)nn12	BAZ2B block inconclusive
CCc1ccccc1NC(=S)N1CCNC(=O)C1CC(=O)OC (stereo unspecified)	JMJD2A Tudor inh 45µM
Cc1ccc(NC(=O)COC(=O)c2cccc(C)c2[N+](=O)[O-])cc1S(=O)(=O)N1CCCCC1	none (no result: G9a inh, BAZ2B block)
COc1cc(CNn2cn[nH]c2=S)cc(Cl)c1OCc1ccccc1	G9a inh 10µM, GLS inh inconclusive
Cc1ccc(NC(=O)COc2coc(CN3CCc4ccccc43)cc2=O)c(C)c1	G9a inh inconclusive, BAZ2B block 50µM, JMJD2A Tudor inh inconclusive
COc1cc2c(c(OC)c1OC)-c1c(cc3c(c1OC)OCO3)CC(C)C(C)(O)C2 (stereo unspecified)	none (no result: G9a inh, BAZ2B block, HP1b binding inh, JMJD2A Tudor inh)
Cc1cc2[nH]c3c(c[n+](C)c4ccccc34)c2cc1C	G9a inh 18µM, BAZ2B block inconclusive
Cc1ccc(CN2CCC(CNC(=O)Nc3c(C)cccc3C)C2)cc1 (stereo unspecified)	none
Cc1onc(-c2ccccc2)c1C(=O)N/N=C/c1c[nH]c2ccccc12	BAZ2B block inconclusive, HP1b binding inh 44.7µM, JMJD2A Tudor inh inconclusive
O=C(c1ccc(-c2ccccc2Cl)o1)N1CCCCCCC1	HP1b binding inh inconclusive (no result: G9a inh, BAZ2B block)
COc1ccccc1CNC(=O)c1ccc(CSc2nc3ccncc3n2Cc2cccc(F)c2)cc1	G9a inh inconclusive
O=C(O)c1cc(Cl)c2c(c1)[C@@H]1C=CC[C@@H]1[C@H](c1ccc(S(=O)(=O)N3CCOCC3)cc1)N2	G9a inh 22µM, BAZ2B block 50µM, JMJD2A Tudor inh 79µM, GLS inh 13µM
Cc1ccc(C(=O)O)cc1NC(=S)NC(=O)c1ccc(-c2ccccc2)cc1	G9a inh 14.1µM, HP1b binding inh inconclusive, JMJD2A Tudor inh inconclusive
O=C(O)c1cccc(NC2=C(Cl)C(=O)c3ccccc3C2=O)c1	G9a inh 7.1µM, BAZ2B block 45µM, HP1b binding inh inconclusive, JMJD2A Tudor inh 56µM
CN(C)CC(C)(C)CNS(=O)(=O)c1ccc(Cl)c(Cl)c1	G9a inh inconclusive, BAZ2B block inconclusive, JMJD2A Tudor inh 18µM!
O=C(COc1ccccc1Cl)NCCCNC(=O)c1cnccn1	none
CCOc1ccccc1-c1nc(Cn2c(=O)cc(C)c3c(C)nn(-c4ccccc4)c32)c(C)o1	none
COc1ccccc1N1CCN(/N=C/c2c(C)nn(-c3ccccc3)c2C)CC1	G9a inh inconclusive, BAZ2B block 28µM, HP1b binding inh 18µM, JMJD2A Tudor inh 40µM
CCn1c(SCC(=O)Nc2ccc(C)cc2)nc2sc3c(c2c1=O)CCN(C)C3	G9a inh inconclusive
CCN(CC)CCCN1C(=O)c2oc3ccccc3c(=O)c2C1c1cccs1 (stereo unspecified)	G9a inh 50.1µM (no result: HP1b binding inh, JMJD2A Tudor inh, GLS inh)
Oc1ccc2ccccc2c1CN1CCN(c2ccccc2)CC1	G9a inh inconclusive
CCOc1ccc(-c2cc(C(=O)N/N=C(\C)c3cccnc3)c3ccccc3n2)cc1	G9a inh 35µM, BAZ2B block inconclusive
O=C(Nc1nc(Nc2cc(F)cc(F)c2)nc(NC2CCCC2)n1)OCc1ccccc1	none (no result: G9a inh, BAZ2B block, HP1b binding inh, GLS inh)
OC(COC(c1ccc(F)cc1)c1ccc(F)cc1)CN1CCCC(C(F)(F)F)C1 (stereo unspecified)	G9a inh 11µM, BAZ2B block 50µM, HP1b binding inh inconclusive, JMJD2A Tudor inh 3.5µM
O=C(O)c1cccc(NS(=O)(=O)/C=C/c2ccccc2)c1	none
CN(C)CCN(C(=O)c1cccc(Cl)c1)c1nc2c(Cl)cccc2s1	G9a inh 44.7µM, JMJD2A Tudor inh inconclusive
O=C(O)c1ccc(-c2ccccc2C(F)(F)F)o1	BAZ2B block inconclusive
CC1(C(=O)Nc2ccc3ccccc3c2)CCC(=O)N1CCc1c[nH]c2ccccc12 (stereo unspecified)	none (no result: G9a inh, BAZ2B block, HP1b binding inh, JMJD2A Tudor inh)
CCCOc1ccc(Cc2nn[nH]n2)cc1	G9a inh 50µM
CCN(CC)c1ccc(S(=O)(=O)N2CCOCC2)cc1NC(=O)CSc1nncn1C	G9a inh inconclusive
Sc1oc(-c2ccccc2)cc1C=Nc1ccccc1	G9a inh 0.89µM, BAZ2B block 20µM, HP1b binding inh inconclusive, JMJD2A Tudor inh 20µM
O=C(c1ccc2c(c1)OCO2)[C@@H]1[C@@H]2C(=O)N(C3CCCCC3)C(=O)[C@@H]2C2c3ccccc3C=CN21 (stereo partly specified)	G9a inh 32µM
N#CCSCC(=O)Nc1ccc(Br)cc1	none
Cc1ccccc1-c1cncnc1NCc1cccs1	none (no result: BAZ2B block, HP1b binding inh, JMJD2A Tudor inh, GLS inh)
CC(Sc1cccc[n+]1[O-])C(=O)Nc1ccc(Oc2ccccc2)cc1 (stereo unspecified)	G9a inh 40µM
COc1ccc(NC(=O)Nc2cccc3c2O[C@H](CN(C)S(C)(=O)=O)[C@@H](C)CN([C@H](C)CO)C3=O)cc1	none (no result: G9a inh, BAZ2B block)
O=C(CN1C(=O)COc2ccc(S(=O)(=O)NC3CCCC3)cc21)NCc1ccccc1Cl	none
